Experimental data from publication PMC3315485, “Probing the Informational and Regulatory Plasticity of a Transcription Factor DNA–Binding Domain”.
Positions count from the first letter of the chain named.

Experiments:
Assay in all cases: MITOMI; MITOMI, 295 K (22 C); buffer, salt and pH not stated in the material; high values mean tight binding
Details in all cases: protein: ivt; label: fluorescent; dsDNA, one strand shown
MarA wild type (WQR) = target: T1, MarA wild type (WQR) (Escherichia coli, UniProt P0ACH5 1-127)
T1 sequence: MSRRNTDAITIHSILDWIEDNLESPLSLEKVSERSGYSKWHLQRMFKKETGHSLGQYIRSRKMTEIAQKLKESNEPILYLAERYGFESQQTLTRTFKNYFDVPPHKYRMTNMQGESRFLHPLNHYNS
Method in brief: (§1)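 Association constants were determined by MITOMI and are expressed for each site relative to the site with the highest affinity for the same protein variant. The MarA protein variants were made with the RTS E. coli HY kit by in vitro transcription and translation and labelled through addition of tRNA-lys-bodipy-fl. Testing covered 64 synthesized mar binding site variants, with fluorescence read on Genepix at 295K.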

MarA RQR = target: T2, MarA RQR (Escherichia coli, UniProt P0ACH5 1-127, W40R)
T2 sequence: T1 sequence with W40R
Method in brief: as §1

MarA RTR = target: T3, MarA RTR (Escherichia coli, UniProt P0ACH5 1-127, W40R;Q43T)
T3 sequence: T1 sequence with W40R, Q43T
Method in brief: as §1

MarA SAR = target: T4, MarA SAR (Escherichia coli, UniProt P0ACH5 1-127, W40S;Q43A)
T4 sequence: T1 sequence with W40S, Q43A
Method in brief: as §1

MarA TRR = target: T5, MarA TRR (Escherichia coli, UniProt P0ACH5 1-127, W40T;Q43R)
T5 sequence: T1 sequence with W40T, Q43R
Method in brief: as §1

ATGTCGCGTTTTGCTAAAT was tested. Which binding signal (MarA wild type (WQR)) did it give?
The binding signal was 0.426 Ka relative to the best site of the variant.

What about the binding signal (MarA RQR) of the same sequence?
Its binding signal is 0.635 Ka relative to the best site of the variant.

What about the binding signal (MarA RTR) of the same sequence?
The binding signal was 0.353 Ka relative to the best site of the variant.

And the binding signal (MarA SAR)?
The binding signal was 0.219 Ka relative to the best site of the variant.

What about the binding signal (MarA TRR) of the same sequence?
Its binding signal is 0.463 Ka relative to the best site of the variant.

Which binding signal (MarA wild type (WQR)) does the source give for ATGGTCCGTTTTGCTAAAT here?
The binding signal was 0.209 Ka relative to the best site of the variant.

And the binding signal (MarA RQR)?
Its binding signal is 0.18 Ka relative to the best site of the variant.

And the binding signal (MarA RTR)?
The binding signal was 0.146 Ka relative to the best site of the variant.

What about the binding signal (MarA SAR) of the same sequence?
Its binding signal is 0.98 Ka relative to the best site of the variant.

And the binding signal (MarA TRR)?
The binding signal was 0.442 Ka relative to the best site of the variant.

What does the source list for ATGCCTCGTTTTGCTAAAT?
binding signal (MarA wild type (WQR)): 0.454 Ka relative to the best site of the variant; binding signal (MarA RQR): 0.232 Ka relative to the best site of the variant; binding signal (MarA RTR): 0.235 Ka relative to the best site of the variant; binding signal (MarA SAR): 0.486 Ka relative to the best site of the variant; binding signal (MarA TRR): 0.474 Ka relative to the best site of the variant

With ATGGTACGTTTTGCTAAAT as the sequence, how does the binding signal (MarA wild type (WQR)) read?
Its binding signal is 0.294 Ka relative to the best site of the variant.

What about the binding signal (MarA RQR) of the same sequence?
Its binding signal is 0.124 Ka relative to the best site of the variant.

And the binding signal (MarA RTR)?
Its binding signal is 0.222 Ka relative to the best site of the variant.

And the binding signal (MarA SAR)?
Its binding signal is 0.797 Ka relative to the best site of the variant.

What about the binding signal (MarA TRR) of the same sequence?
Its binding signal is 0.39 Ka relative to the best site of the variant.

What does the source list for ATGTCACGTTTTGCTAAAT?
binding signal (MarA wild type (WQR)): 0.38 Ka relative to the best site of the variant; binding signal (MarA RQR): 0.819 Ka relative to the best site of the variant; binding signal (MarA RTR): 0.306 Ka relative to the best site of the variant; binding signal (MarA SAR): 0.302 Ka relative to the best site of the variant; binding signal (MarA TRR): 0.461 Ka relative to the best site of the variant

For ATGAAGCGTTTTGCTAAAT, which binding signal (MarA wild type (WQR)) is on record?
Its binding signal is 0.256 Ka relative to the best site of the variant.

What about the binding signal (MarA RQR) of the same sequence?
The binding signal was 0.0942 Ka relative to the best site of the variant.

And the binding signal (MarA RTR)?
Its binding signal is 0.204 Ka relative to the best site of the variant.

What about the binding signal (MarA SAR) of the same sequence?
Its binding signal is 0.677 Ka relative to the best site of the variant.

And the binding signal (MarA TRR)?
Its binding signal is 0.338 Ka relative to the best site of the variant.

Which results are given for ATGTAGCGTTTTGCTAAAT?
binding signal (MarA wild type (WQR)): 0.284 Ka relative to the best site of the variant; binding signal (MarA RQR): 0.0898 Ka relative to the best site of the variant; binding signal (MarA RTR): 0.685 Ka relative to the best site of the variant; binding signal (MarA SAR): 0.152 Ka relative to the best site of the variant; binding signal (MarA TRR): 0.356 Ka relative to the best site of the variant

Which results are given for ATGTTTCGTTTTGCTAAAT?
binding signal (MarA wild type (WQR)): 0.217 Ka relative to the best site of the variant; binding signal (MarA RQR): 0.214 Ka relative to the best site of the variant; binding signal (MarA RTR): 0.716 Ka relative to the best site of the variant; binding signal (MarA SAR): 0.21 Ka relative to the best site of the variant; binding signal (MarA TRR): 0.539 Ka relative to the best site of the variant

Which results are given for ATGTATCGTTTTGCTAAAT?
binding signal (MarA wild type (WQR)): 0.282 Ka relative to the best site of the variant; binding signal (MarA RQR): 0.121 Ka relative to the best site of the variant; binding signal (MarA RTR): 0.902 Ka relative to the best site of the variant; binding signal (MarA SAR): 0.221 Ka relative to the best site of the variant; binding signal (MarA TRR): 0.432 Ka relative to the best site of the variant

How did the binding signal (MarA wild type (WQR)) turn out when ATGTAACGTTTTGCTAAAT was run?
The binding signal was 0.345 Ka relative to the best site of the variant.

What about the binding signal (MarA RQR) of the same sequence?
The binding signal was 0.135 Ka relative to the best site of the variant.

And the binding signal (MarA RTR)?
The binding signal was 0.514 Ka relative to the best site of the variant.

And the binding signal (MarA SAR)?
Its binding signal is 0.232 Ka relative to the best site of the variant.

What about the binding signal (MarA TRR) of the same sequence?
The binding signal was 0.492 Ka relative to the best site of the variant.

ATGAGACGTTTTGCTAAAT was tested. Which binding signal (MarA wild type (WQR)) did it give?
Its binding signal is 0.307 Ka relative to the best site of the variant.

And the binding signal (MarA RQR)?
The binding signal was 0.0985 Ka relative to the best site of the variant.

What about the binding signal (MarA RTR) of the same sequence?
The binding signal was 0.229 Ka relative to the best site of the variant.

And the binding signal (MarA SAR)?
The binding signal was 0.913 Ka relative to the best site of the variant.

And the binding signal (MarA TRR)?
The binding signal was 0.362 Ka relative to the best site of the variant.

Which binding signal (MarA wild type (WQR)) does the source give for ATGACACGTTTTGCTAAAT here?
Its binding signal is 0.709 Ka relative to the best site of the variant.

What about the binding signal (MarA RQR) of the same sequence?
Its binding signal is 0.337 Ka relative to the best site of the variant.

And the binding signal (MarA RTR)?
Its binding signal is 0.249 Ka relative to the best site of the variant.

What about the binding signal (MarA SAR) of the same sequence?
Its binding signal is 0.637 Ka relative to the best site of the variant.

And the binding signal (MarA TRR)?
Its binding signal is 0.369 Ka relative to the best site of the variant.

Which results are given for ATGAGTCGTTTTGCTAAAT?
binding signal (MarA wild type (WQR)): 0.239 Ka relative to the best site of the variant; binding signal (MarA RQR): 0.136 Ka relative to the best site of the variant; binding signal (MarA RTR): 0.173 Ka relative to the best site of the variant; binding signal (MarA SAR): 0.944 Ka relative to the best site of the variant; binding signal (MarA TRR): 0.446 Ka relative to the best site of the variant

Which results are given for ATGCATCGTTTTGCTAAAT?
binding signal (MarA wild type (WQR)): 0.317 Ka relative to the best site of the variant; binding signal (MarA RQR): 0.112 Ka relative to the best site of the variant; binding signal (MarA RTR): 0.186 Ka relative to the best site of the variant; binding signal (MarA SAR): 0.449 Ka relative to the best site of the variant; binding signal (MarA TRR): 0.422 Ka relative to the best site of the variant

For ATGGACCGTTTTGCTAAAT, which binding signal (MarA wild type (WQR)) is on record?
Its binding signal is 0.196 Ka relative to the best site of the variant.

And the binding signal (MarA RQR)?
The binding signal was 0.106 Ka relative to the best site of the variant.

What about the binding signal (MarA RTR) of the same sequence?
Its binding signal is 0.154 Ka relative to the best site of the variant.

And the binding signal (MarA SAR)?
The binding signal was 0.573 Ka relative to the best site of the variant.

What about the binding signal (MarA TRR) of the same sequence?
Its binding signal is 1 Ka relative to the best site of the variant.

With ATGGGACGTTTTGCTAAAT as the sequence, how does the binding signal (MarA wild type (WQR)) read?
The binding signal was 0.34 Ka relative to the best site of the variant.

What about the binding signal (MarA RQR) of the same sequence?
Its binding signal is 0.136 Ka relative to the best site of the variant.

And the binding signal (MarA SAR)?
The binding signal was 0.498 Ka relative to the best site of the variant.

And the binding signal (MarA TRR)?
Its binding signal is 0.361 Ka relative to the best site of the variant.
